Among the data in PMC8222333, “AsCas12a ultra nuclease facilitates the rapid generation of therapeutic cell medicines” are binding signal values, retold here.

Residue numbers refer to the chain shown, from its start.

Holding throughout (assay): Spec-seq (native PAGE EMSA with sequencing of bound and unbound); 25 mM Tris-HCl pH 7.4, 150 mM KCl, 5 mM MgCl2, 10% glycerol, 1 mM DTT, 40 ng/uL salmon sperm DNA; 400 nM Cas12a, 480 nM crRNA, 50 nM library, 37 C 1 h; native PAGE at room temperature; high values mean tight binding
Holding throughout (conditions): protein: recombinant
For orientation: In EMSA bound probe runs differently from free probe, usually more slowly.

Assay [1] deals with dAsCas12a Ultra (Acidaminococcus sp., UniProt U2UMQ6 1-1307, M537R;F870L;D908A;E993A;D1235A).
The target of assay [2] is dAsCas12a S542R (Acidaminococcus sp., UniProt U2UMQ6 1-1307, S542R;D908A;E993A;D1235A).
Assay [3] concerns the target d-enCas12a (Acidaminococcus sp., UniProt U2UMQ6 1-1307, E174R;S542R;K548R;D908A;E993A;D1235A).
The target of assay [4] is d-enCas12a-Ultra (Acidaminococcus sp., UniProt U2UMQ6 1-1307, E174R;S542R;K548R;M537R;F870L;D908A;E993A;D1235A).
Assay [5] addresses dAsCas12a E174R (Acidaminococcus sp., UniProt U2UMQ6 1-1307, E174R;D908A;E993A;D1235A).
Assay [6] concerns the target dAsCas12a K548R (Acidaminococcus sp., UniProt U2UMQ6 1-1307, K548R;D908A;E993A;D1235A).

B1: AGGT (dsDNA)
DNA 1: GCTATCTAGTGCTCAGTACGCACTGAGGTAGGAAACTTCTGGCAGGACCAGGTCATGAGATCGGAAGAGCACACGTCTGAACTCCAGTCA
DNA 2: TGACTGGAGTTCAGACGTGTGCTCTTCCGATCTCATGACCTGGTCCTGCCAGAAGTTTCCTACCTCAGTGCGTACTGAGCACTAGATAGC
RNA: AAUUUCUACUCUUGUAGAUAGGAAACUUCUGGCAGGACC
B1: the binding signal in assay [1] is -8.68 lnKA; in assay [2], -8.5 lnKA; in assay [3], -5.71 lnKA; in assay [4] it was -3.43 lnKA.

B2: ATGT (dsDNA)
DNA 1: B1 DNA 1 with G27T
DNA 2: B1 DNA 2 with C64A
RNA: B1 RNA
In the case of B2, the binding signal in assay [1] was -8.98 lnKA; in assay [2], -8.67 lnKA; in assay [3], -5.72 lnKA; in assay [4], -3.21 lnKA.

B3: AGTG (dsDNA)
DNA 1: B1 DNA 1 with G28T, T29G
DNA 2: B1 DNA 2 with A62C, C63A
RNA: B1 RNA
As to B3, the binding signal in assay [1] is -8.77 lnKA; in assay [5], -8.75 lnKA; in assay [2], -8.41 lnKA; in assay [3], -3.79 lnKA; in assay [4] it was -1.18 lnKA.

B4: CCTC (dsDNA)
DNA 1: B1 DNA 1 with A26C, G27C, G28T, T29C
DNA 2: B1 DNA 2 with A62G, C63A, C64G, T65G
RNA: B1 RNA
In the case of B4, the binding signal is -6.9 lnKA in assay [1]; -6.59 lnKA in assay [5]; -7.68 lnKA in assay [2]; -5.18 lnKA in assay [3]; -2.06 lnKA in assay [4].

B5: CCTT (dsDNA)
DNA 1: B1 DNA 1 with A26C, G27C, G28T
DNA 2: B1 DNA 2 with C63A, C64G, T65G
RNA: B1 RNA
In the case of B5, the binding signal in assay [1] was -8.97 lnKA; in assay [5] it was -8.31 lnKA; in assay [2], -8.32 lnKA; in assay [3], -5.69 lnKA; in assay [4] it was -3.27 lnKA.

B6: AGTC (dsDNA)
DNA 1: B1 DNA 1 with G28T, T29C
DNA 2: B1 DNA 2 with A62G, C63A
RNA: B1 RNA
B6: the binding signal in assay [1] was -8.75 lnKA; in assay [5] it was -8.31 lnKA; in assay [2], -8.14 lnKA; in assay [6], -7.9 lnKA; in assay [3] it was -2.3 lnKA; in assay [4], -0.544 lnKA.

B7: CGGG (dsDNA)
DNA 1: B1 DNA 1 with A26C, T29G
DNA 2: B1 DNA 2 with A62C, T65G
RNA: B1 RNA
As for B7, the binding signal in assay [1] is -8.98 lnKA; in assay [3], -6.24 lnKA; in assay [4] it was -3.42 lnKA.

B8: AGTA (dsDNA)
DNA 1: B1 DNA 1 with G28T, T29A
DNA 2: B1 DNA 2 with A62T, C63A
RNA: B1 RNA
Consider B8, for which the binding signal in assay [1] was -8.43 lnKA; in assay [5], -8.14 lnKA; in assay [2], -7.93 lnKA; in assay [6], -8.98 lnKA; in assay [3], -2.11 lnKA; in assay [4] it was -0.526 lnKA.

B9: CCCC (dsDNA)
DNA 1: B1 DNA 1 with A26C, G27C, G28C, T29C
DNA 2: B1 DNA 2 with A62G, C63G, C64G, T65G
RNA: B1 RNA
In the case of B9, the binding signal in assay [1] was -8.74 lnKA; in assay [5] it was -8.52 lnKA; in assay [2], -4.35 lnKA; in assay [3] it was -1.8 lnKA; in assay [4], -0.387 lnKA.

B10: CCTA (dsDNA)
DNA 1: B1 DNA 1 with A26C, G27C, G28T, T29A
DNA 2: B1 DNA 2 with A62T, C63A, C64G, T65G
RNA: B1 RNA
For B10, the binding signal in assay [1] is -7.06 lnKA; in assay [5] it was -5.98 lnKA; in assay [2] it was -7.77 lnKA; in assay [3], -5.38 lnKA; in assay [4], -2.2 lnKA.

B11: ATGA (dsDNA)
DNA 1: B1 DNA 1 with G27T, T29A
DNA 2: B1 DNA 2 with A62T, C64A
RNA: B1 RNA
B11: the binding signal in assay [1] is -8.29 lnKA; in assay [5] it was -8.88 lnKA; in assay [2], -7.95 lnKA; in assay [3], -5.35 lnKA; in assay [4], -3.17 lnKA.

B12: CCGG (dsDNA)
DNA 1: B1 DNA 1 with A26C, G27C, T29G
DNA 2: B1 DNA 2 with A62C, C64G, T65G
RNA: B1 RNA
On to B12, for which the binding signal in assay [1] is -8.87 lnKA; in assay [2], -8.41 lnKA; in assay [3], -6.11 lnKA; in assay [4], -3.44 lnKA.

B13: CCTG (dsDNA)
DNA 1: B1 DNA 1 with A26C, G27C, G28T, T29G
DNA 2: B1 DNA 2 with A62C, C63A, C64G, T65G
RNA: B1 RNA
As to B13, the binding signal in assay [1] is -7.53 lnKA; in assay [5], -7.6 lnKA; in assay [2], -8.1 lnKA; in assay [3], -5.7 lnKA; in assay [4] it was -3.13 lnKA.

B14: AGTT (dsDNA)
DNA 1: B1 DNA 1 with G28T
DNA 2: B1 DNA 2 with C63A
RNA: B1 RNA
With B14, the binding signal in assay [1] is -8.9 lnKA; in assay [5], -8.38 lnKA; in assay [2], -8.18 lnKA; in assay [3], -4.88 lnKA; in assay [4], -1.91 lnKA.

B15: ATAA (dsDNA)
DNA 1: B1 DNA 1 with G27T, G28A, T29A
DNA 2: B1 DNA 2 with A62T, C63T, C64A
RNA: B1 RNA
With B15, the binding signal in assay [1] was -8.76 lnKA; in assay [5] it was -8.75 lnKA; in assay [2] it was -8.17 lnKA; in assay [3], -5.28 lnKA; in assay [4], -3.12 lnKA.
